Holding throughout (assay): DAPPL (digital affinity profiling via proximity ligation, sequencing); 10 mM Tris-HCl pH 7.5, 50 mM NaCl, 1 mM DTT, 4% glycerol, room temperature, 30 min; GST-TFs on glutathione beads, 16-mer random dsDNA library, 0.1% formaldehyde crosslink after washing; high values mean tight binding
One assay concerns the target T1, FEV (Homo sapiens, UniProt Q99581 1-238).
T1 sequence: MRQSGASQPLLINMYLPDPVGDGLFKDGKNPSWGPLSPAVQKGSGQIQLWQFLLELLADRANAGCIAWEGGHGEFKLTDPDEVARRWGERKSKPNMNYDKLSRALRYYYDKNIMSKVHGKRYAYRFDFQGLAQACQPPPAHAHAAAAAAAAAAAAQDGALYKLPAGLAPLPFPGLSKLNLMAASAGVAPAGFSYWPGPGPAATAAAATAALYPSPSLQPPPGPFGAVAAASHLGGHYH
Particulars: protein: recombinant; tags: N-terminal GST; dsDNA, one strand shown. Put shortly:
(§1)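 Yeast served to express human transcription factors as GST fusions, which were then captured on glutathione beads and labelled with DNA barcodes. Pooled with a tag-only sample, they were incubated with 200 nmole of a 16-mer random double-stranded DNA library for 30 min at room temperature in Tris/NaCl/DTT/glycerol buffer, washed, crosslinked with 0.1% formaldehyde, ligated by proximity, amplified by PCR and sequenced. Dividing each hexamer's read frequency for a factor by its frequency for the tag-only sample gives the binding signal.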

In another assay the target is ETV5 (Homo sapiens, UniProt P41161 1-510). Particulars: protein: recombinant; tags: N-terminal GST; dsDNA, one strand shown. Put shortly:
as §1

The target in another assay is HSF1 (Homo sapiens, UniProt Q00613 1-529). To be noted: protein: recombinant; tags: N-terminal GST; chain copies: 3; dsDNA, one strand shown. Put shortly:
as §1

A further assay has as its target T2, SPIC (Homo sapiens, UniProt Q8N5J4 1-248).
T2 sequence: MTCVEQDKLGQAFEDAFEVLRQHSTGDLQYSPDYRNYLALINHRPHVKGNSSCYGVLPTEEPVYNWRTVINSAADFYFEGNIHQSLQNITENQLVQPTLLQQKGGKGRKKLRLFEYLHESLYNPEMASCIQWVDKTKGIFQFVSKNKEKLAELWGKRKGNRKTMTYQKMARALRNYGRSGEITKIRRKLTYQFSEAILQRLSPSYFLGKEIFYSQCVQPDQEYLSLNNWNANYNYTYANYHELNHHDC
Particulars: protein: recombinant; tags: N-terminal GST; dsDNA, one strand shown. In short, it runs like this: as §1

The next assay has as its target ELF4 (Homo sapiens, UniProt Q99607 1-663). To be noted: protein: recombinant; tags: N-terminal GST; dsDNA, one strand shown. In short, it runs like this:
as §1

Another assay has as its target T3, ELK4 (Homo sapiens, UniProt P28324-2 1-405).
T3 sequence: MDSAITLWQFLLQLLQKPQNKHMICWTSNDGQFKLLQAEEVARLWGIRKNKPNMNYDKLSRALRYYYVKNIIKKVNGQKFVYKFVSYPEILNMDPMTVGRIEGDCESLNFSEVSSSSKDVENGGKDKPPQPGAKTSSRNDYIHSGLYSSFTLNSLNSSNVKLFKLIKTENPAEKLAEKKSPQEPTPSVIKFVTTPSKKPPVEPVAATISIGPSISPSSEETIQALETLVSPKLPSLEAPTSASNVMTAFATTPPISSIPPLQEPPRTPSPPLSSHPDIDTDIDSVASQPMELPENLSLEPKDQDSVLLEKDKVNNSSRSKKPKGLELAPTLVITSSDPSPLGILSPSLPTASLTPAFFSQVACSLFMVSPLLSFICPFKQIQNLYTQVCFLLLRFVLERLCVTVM
To be noted: protein: recombinant; tags: N-terminal GST; dsDNA, one strand shown. Put shortly: as §1

A further assay addresses T4, ETV2 (Homo sapiens, UniProt O00321 1-342).
T4 sequence: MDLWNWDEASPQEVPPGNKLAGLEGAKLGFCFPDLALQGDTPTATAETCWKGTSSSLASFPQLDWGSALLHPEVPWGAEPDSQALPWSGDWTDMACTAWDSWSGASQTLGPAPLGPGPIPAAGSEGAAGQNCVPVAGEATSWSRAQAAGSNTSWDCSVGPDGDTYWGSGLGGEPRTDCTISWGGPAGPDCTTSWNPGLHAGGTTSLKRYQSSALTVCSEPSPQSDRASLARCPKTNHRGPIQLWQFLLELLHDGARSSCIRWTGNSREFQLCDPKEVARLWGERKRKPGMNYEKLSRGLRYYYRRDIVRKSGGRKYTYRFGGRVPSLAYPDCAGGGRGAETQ
Particulars: protein: recombinant; tags: N-terminal GST; dsDNA, one strand shown. Put shortly: as §1

The next assay has as its target T5, ELF3 (Homo sapiens, UniProt P78545 1-371).
T5 sequence: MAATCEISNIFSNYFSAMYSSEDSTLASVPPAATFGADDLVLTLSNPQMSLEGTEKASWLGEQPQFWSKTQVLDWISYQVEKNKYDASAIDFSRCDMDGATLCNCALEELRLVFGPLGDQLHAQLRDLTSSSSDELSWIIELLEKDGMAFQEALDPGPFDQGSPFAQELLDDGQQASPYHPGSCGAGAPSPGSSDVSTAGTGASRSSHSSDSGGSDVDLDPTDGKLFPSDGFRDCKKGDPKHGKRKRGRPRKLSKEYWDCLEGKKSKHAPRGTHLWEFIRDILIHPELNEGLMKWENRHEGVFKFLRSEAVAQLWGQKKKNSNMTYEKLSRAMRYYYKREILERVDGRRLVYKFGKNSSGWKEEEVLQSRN
Particulars: protein: recombinant; tags: N-terminal GST; dsDNA, one strand shown. Put shortly:
as §1

The next assay deals with CRX (Homo sapiens, UniProt O43186 1-299). Particulars: protein: recombinant; tags: N-terminal GST; dsDNA, one strand shown. Put shortly:
as §1

The next assay concerns the target ETV1 (Homo sapiens, UniProt P50549 1-477). To be noted: protein: recombinant; tags: N-terminal GST; dsDNA, one strand shown. Put shortly: as §1
A further assay concerns the target T6, ERF (Homo sapiens, UniProt P50548 1-548).
T6 sequence: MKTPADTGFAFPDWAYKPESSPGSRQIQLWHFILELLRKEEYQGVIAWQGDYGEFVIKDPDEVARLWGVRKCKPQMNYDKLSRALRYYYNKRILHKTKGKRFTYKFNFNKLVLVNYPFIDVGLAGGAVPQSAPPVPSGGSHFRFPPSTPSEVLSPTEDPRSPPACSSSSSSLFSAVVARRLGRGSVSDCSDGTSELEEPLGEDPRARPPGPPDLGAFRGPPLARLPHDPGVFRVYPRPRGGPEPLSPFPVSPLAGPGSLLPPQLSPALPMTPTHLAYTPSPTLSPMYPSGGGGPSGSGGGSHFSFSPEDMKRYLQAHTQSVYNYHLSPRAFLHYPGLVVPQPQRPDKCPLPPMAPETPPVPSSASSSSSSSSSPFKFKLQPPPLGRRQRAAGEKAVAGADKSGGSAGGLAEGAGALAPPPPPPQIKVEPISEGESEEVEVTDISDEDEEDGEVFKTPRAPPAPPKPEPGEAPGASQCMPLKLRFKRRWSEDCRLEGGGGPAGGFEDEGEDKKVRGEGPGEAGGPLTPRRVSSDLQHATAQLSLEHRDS
Particulars: protein: recombinant; tags: N-terminal GST; dsDNA, one strand shown. Put shortly:
as §1

The next assay addresses T7, ETV3L (Homo sapiens, UniProt Q6ZN32 1-361).
T7 sequence: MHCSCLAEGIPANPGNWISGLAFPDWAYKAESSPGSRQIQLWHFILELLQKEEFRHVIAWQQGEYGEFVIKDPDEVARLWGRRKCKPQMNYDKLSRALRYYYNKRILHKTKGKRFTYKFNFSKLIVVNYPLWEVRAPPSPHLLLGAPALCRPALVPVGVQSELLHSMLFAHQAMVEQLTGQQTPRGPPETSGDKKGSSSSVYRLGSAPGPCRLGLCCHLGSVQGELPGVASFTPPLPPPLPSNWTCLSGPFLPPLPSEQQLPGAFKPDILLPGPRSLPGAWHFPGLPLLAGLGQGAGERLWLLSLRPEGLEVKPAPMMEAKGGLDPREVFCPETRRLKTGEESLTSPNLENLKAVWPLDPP
To be noted: protein: recombinant; tags: N-terminal GST; dsDNA, one strand shown. Put shortly:
as §1

In a further assay the target is T8, ETS2 (Homo sapiens, UniProt P15036 1-469).
T8 sequence: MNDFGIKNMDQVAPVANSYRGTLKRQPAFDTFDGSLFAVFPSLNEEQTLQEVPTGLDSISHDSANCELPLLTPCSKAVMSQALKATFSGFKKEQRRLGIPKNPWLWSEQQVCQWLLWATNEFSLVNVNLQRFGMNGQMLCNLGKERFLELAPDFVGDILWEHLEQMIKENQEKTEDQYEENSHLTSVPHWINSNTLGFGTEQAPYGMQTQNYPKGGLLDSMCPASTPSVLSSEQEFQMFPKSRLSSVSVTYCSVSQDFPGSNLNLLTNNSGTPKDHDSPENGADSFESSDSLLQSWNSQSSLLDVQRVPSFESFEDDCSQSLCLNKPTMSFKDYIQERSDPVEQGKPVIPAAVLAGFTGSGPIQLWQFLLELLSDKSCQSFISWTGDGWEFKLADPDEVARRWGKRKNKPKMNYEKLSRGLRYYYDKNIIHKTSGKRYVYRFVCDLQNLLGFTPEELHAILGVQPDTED
Particulars: protein: recombinant; tags: N-terminal GST; dsDNA, one strand shown. Put shortly: as §1

A further assay concerns the target T9, SPDEF (Homo sapiens, UniProt O95238 1-335).
T9 sequence: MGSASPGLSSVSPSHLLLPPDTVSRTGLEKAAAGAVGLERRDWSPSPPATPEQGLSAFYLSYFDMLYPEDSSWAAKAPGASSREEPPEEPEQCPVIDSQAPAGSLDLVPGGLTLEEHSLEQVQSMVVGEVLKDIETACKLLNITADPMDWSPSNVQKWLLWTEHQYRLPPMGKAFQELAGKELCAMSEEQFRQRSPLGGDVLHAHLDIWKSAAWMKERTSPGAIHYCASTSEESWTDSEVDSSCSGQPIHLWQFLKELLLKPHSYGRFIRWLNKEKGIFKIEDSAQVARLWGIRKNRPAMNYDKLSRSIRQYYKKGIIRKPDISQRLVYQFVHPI
Particulars: protein: recombinant; tags: N-terminal GST; dsDNA, one strand shown. Put shortly:
as §1

Another assay concerns the target T10, ETV7 (Homo sapiens, UniProt Q9Y603 1-341).
T10 sequence: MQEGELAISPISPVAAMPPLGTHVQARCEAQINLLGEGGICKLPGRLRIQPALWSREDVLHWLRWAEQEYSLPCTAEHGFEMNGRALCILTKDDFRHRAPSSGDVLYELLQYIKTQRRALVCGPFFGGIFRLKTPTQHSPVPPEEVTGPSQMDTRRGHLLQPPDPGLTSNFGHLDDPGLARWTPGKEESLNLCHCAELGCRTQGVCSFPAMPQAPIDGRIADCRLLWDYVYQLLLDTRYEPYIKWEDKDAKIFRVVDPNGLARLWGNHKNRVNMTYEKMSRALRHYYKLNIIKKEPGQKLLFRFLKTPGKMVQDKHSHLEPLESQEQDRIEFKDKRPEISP
To be noted: protein: recombinant; tags: N-terminal GST; dsDNA, one strand shown. Put shortly:
as §1

The target in the next assay is T11, ELF5 (Homo sapiens, UniProt Q9UKW6-2 1-255).
T11 sequence: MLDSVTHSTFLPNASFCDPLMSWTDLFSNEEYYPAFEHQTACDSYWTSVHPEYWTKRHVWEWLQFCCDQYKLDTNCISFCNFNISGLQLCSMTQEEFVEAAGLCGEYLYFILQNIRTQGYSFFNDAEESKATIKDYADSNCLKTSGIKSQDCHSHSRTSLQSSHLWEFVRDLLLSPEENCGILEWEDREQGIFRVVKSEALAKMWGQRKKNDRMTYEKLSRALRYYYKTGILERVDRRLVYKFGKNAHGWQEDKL
Particulars: protein: recombinant; tags: N-terminal GST; dsDNA, one strand shown. In short, it runs like this:
as §1

For a further assay, the target named is T12, ETV3 (Homo sapiens, UniProt P41162-2 1-143).
T12 sequence: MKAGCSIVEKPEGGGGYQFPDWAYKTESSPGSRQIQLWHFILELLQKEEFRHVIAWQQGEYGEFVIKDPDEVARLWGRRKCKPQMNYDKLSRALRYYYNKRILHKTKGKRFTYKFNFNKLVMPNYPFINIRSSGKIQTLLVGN
To be noted: protein: recombinant; tags: N-terminal GST; dsDNA, one strand shown. Put shortly: as §1

The next assay addresses ETV6 (Homo sapiens, UniProt P41212 1-452). To be noted: protein: recombinant; tags: N-terminal GST; dsDNA, one strand shown. In short, it runs like this:
as §1

ETV1, sequence (P50549 whole entry): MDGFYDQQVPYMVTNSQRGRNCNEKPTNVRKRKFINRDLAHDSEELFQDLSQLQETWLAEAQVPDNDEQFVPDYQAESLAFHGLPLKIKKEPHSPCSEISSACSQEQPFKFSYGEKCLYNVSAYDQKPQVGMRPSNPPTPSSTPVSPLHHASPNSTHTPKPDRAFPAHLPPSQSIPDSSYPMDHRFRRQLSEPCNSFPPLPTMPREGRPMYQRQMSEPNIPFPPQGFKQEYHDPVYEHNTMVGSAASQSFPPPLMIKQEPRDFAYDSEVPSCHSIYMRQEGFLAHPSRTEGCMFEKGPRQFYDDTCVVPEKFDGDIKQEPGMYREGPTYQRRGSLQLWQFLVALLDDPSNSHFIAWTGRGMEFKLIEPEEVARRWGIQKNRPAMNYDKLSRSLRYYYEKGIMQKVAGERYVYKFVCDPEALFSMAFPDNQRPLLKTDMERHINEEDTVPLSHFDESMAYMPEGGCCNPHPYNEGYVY
ELF4, sequence (Q99607 whole entry): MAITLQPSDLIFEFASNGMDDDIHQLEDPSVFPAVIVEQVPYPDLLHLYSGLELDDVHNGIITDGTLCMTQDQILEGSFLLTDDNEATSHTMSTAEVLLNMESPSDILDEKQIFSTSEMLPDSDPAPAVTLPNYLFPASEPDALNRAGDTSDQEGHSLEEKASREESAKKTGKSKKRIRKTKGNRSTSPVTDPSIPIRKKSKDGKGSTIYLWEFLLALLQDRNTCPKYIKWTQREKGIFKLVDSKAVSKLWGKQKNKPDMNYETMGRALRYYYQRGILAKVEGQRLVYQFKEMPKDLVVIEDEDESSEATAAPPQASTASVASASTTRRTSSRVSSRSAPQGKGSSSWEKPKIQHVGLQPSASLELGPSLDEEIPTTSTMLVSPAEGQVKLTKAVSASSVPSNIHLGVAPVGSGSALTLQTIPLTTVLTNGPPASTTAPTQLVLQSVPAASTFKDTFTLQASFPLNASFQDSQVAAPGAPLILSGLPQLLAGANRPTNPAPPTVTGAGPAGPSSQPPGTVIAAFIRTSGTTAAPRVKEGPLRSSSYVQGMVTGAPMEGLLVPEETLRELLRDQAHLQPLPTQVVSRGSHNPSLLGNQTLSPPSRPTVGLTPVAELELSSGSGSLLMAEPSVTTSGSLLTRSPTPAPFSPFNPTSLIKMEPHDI
HSF1, sequence (Q00613 whole entry): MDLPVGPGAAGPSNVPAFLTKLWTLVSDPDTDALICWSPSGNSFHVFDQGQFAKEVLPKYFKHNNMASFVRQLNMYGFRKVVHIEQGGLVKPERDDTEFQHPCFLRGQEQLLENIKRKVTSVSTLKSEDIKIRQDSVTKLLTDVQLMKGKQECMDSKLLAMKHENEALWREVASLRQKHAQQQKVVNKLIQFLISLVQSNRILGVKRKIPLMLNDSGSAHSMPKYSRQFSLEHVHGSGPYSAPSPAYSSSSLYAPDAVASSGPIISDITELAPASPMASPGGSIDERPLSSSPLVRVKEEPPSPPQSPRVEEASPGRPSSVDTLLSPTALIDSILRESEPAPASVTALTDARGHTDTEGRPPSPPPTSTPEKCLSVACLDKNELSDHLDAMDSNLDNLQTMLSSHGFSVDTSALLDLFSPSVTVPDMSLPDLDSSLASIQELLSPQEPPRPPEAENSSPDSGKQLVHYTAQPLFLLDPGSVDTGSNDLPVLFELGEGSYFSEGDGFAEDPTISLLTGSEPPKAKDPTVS
CRX, sequence (O43186 whole entry): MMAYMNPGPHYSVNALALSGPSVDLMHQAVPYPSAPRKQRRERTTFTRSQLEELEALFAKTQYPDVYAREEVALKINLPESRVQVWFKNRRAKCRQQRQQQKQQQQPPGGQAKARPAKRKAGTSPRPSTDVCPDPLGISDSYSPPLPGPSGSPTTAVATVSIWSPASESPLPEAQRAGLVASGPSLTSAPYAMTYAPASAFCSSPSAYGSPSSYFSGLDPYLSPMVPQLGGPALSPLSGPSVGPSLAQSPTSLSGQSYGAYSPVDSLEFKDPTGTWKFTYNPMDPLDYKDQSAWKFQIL
ETV5, sequence (P41161 whole entry): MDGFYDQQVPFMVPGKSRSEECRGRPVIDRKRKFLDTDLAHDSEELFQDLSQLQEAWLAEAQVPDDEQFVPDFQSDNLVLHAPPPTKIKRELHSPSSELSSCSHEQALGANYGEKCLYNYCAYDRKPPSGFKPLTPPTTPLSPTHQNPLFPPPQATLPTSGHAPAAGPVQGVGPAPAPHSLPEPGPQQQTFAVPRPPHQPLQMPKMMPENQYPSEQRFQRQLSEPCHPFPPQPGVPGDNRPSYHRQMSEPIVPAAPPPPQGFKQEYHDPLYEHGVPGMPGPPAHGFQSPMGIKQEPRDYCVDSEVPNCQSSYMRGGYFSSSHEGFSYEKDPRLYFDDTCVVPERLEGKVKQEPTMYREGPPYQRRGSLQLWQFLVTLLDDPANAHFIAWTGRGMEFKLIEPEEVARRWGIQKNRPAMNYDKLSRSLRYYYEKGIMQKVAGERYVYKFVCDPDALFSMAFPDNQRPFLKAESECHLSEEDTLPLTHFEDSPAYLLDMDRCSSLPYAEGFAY
ETV6, sequence (P41212 whole entry): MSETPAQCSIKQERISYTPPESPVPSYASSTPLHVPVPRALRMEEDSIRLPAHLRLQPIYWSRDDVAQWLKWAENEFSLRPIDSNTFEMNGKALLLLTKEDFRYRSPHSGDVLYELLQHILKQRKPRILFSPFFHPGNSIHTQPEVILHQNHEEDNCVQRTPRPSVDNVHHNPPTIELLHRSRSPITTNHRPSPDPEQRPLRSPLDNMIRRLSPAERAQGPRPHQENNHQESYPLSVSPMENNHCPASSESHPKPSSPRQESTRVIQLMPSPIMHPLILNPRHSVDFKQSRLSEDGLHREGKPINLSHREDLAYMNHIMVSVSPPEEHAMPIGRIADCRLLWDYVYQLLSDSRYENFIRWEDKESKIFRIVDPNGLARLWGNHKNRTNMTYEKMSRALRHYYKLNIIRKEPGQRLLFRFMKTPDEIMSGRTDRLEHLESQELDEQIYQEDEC

For TTTCAC, the binding signal is 1.37 fold enrichment (6-mer frequency, TF over GST control) in the assay with FEV; 1.37 fold enrichment (6-mer frequency, TF over GST control) with ETV5; 1.23 fold enrichment (6-mer frequency, TF over GST control) in the assay with HSF1; 1.17 fold enrichment (6-mer frequency, TF over GST control) in the assay with SPIC; 1.43 fold enrichment (6-mer frequency, TF over GST control) with ELF4; 1.52 fold enrichment (6-mer frequency, TF over GST control) with ELK4. Further, the binding signal with ETV2 is 1.35 fold enrichment (6-mer frequency, TF over GST control); in the assay with ELF3 it was 1.26 fold enrichment (6-mer frequency, TF over GST control); in the assay with CRX it was 1.14 fold enrichment (6-mer frequency, TF over GST control); with ETV1 it was 1.42 fold enrichment (6-mer frequency, TF over GST control); with ERF, 1.44 fold enrichment (6-mer frequency, TF over GST control); in the assay with ETV3L, 1.36 fold enrichment (6-mer frequency, TF over GST control). Also, the binding signal with ETS2 was 1.32 fold enrichment (6-mer frequency, TF over GST control); in the assay with SPDEF, 1.33 fold enrichment (6-mer frequency, TF over GST control); with ETV7, 1.4 fold enrichment (6-mer frequency, TF over GST control); with ELF5 it was 1.42 fold enrichment (6-mer frequency, TF over GST control); with ETV3, 1.32 fold enrichment (6-mer frequency, TF over GST control); with ETV6 it was 1.3 fold enrichment (6-mer frequency, TF over GST control).

(Values after PMC7862700, “An all-to-all approach to the identification of sequence-specific readers for epigenetic DNA modifications on cytosine”.)
